Data as given in PubChem BioAssay AID1159580 (chemical genetic matrix, 2015).
Values joined by “and” are separate entries in the source; they are usually repeats but may differ in a detail not shown here. Equal values may be shown once. Out of some 5,500 compounds screened, about 2,000 (36%) were called active. Inconclusive results (about 18%) are left out. No stated cut-off is given here; in the data, active means normalized growth mostly below about 0.91 (no sharp cut-off); inconclusive means no clear call, values can overlap the other calls; inactive means mostly above about 0.92. This is one part of the list.

Experiment: chemical genetic growth profiling, strain panel (AID 1159580);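 further: tested at 20 µM; growth read once vehicle control cultures reached saturation at 30 °C; 1 = growth at the plate median or of vehicle wells; lower values mean less growth of the strain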
Details: S. cerevisiae deletion strains, growth OD

Measured: normalized growth

O=c1[nH]c(=O)n(C2C[C@@H](O)[C@@H](CO)O2)cc1F (stereo partly drawn)
inactive: locus YAL013W, strain DEP1, active compounds read low 1.04 | locus YAL021C, strain ccr4, active compounds read low 1.01 | locus YAL026C, strain drs2, active compounds read low 0.996 | locus YAL030W, strain snc1, active compounds read low 0.992 | locus YBL061C, strain skt5, active compounds read low 0.987 | locus YBR009C, strain hhf1, active compounds read low 1 | locus YBR021W, strain FUR4, active compounds read low 1 | locus YBR023C, strain chs3, active compounds read low 1 | locus YBR171W, strain sec66, active compounds read low 0.993 | locus YBR229C, strain ROT2, active compounds read low 1 | locus YBR231C, strain swc5, active compounds read low 1 | locus YBR279W, strain paf1, active compounds read low 1.01 | locus YCL011C, strain gbp2, active compounds read low 1.01 | locus YCL016C, strain dcc1, active compounds read low 0.994 | locus YCL029C, strain bik1, active compounds read low 1.01 | locus YCL061C, strain MRC1, active compounds read low 0.996 | locus YCL069W, strain vba3, active compounds read low 0.987 | locus YCR088W, strain abp1, active compounds read low 0.986 | locus YDL005C, strain med2, active compounds read low 0.992 | locus YDL035C, strain GPR1, active compounds read low 0.99 | locus YDL040C, strain nat1, active compounds read low 1.01 | locus YDL074C, strain BRE1, active compounds read low 1.04 | locus YDL101C, strain DUN1, active compounds read low 1.03 | locus YDL185W, strain tfp1, active compounds read low 1.01 | locus YDL192W, strain arf1, active compounds read low 1.02 | locus YDR001C, strain nth1, active compounds read low 0.979 | locus YDR069C, strain doa4, active compounds read low 0.998 | locus YDR101C, strain arx1, active compounds read low 1.01 | locus YDR137W, strain rgp1, active compounds read low 0.989 | locus YDR159W, strain sac3, active compounds read low 0.992 | locus YDR162C, strain NBP2, active compounds read low 0.993 | locus YDR195W, strain ref2 0.984 | locus YDR297W, strain sur2, active compounds read low 0.998 | locus YDR318W, strain mcm21, active compounds read low 1.01 | locus YDR334W, strain swr1, active compounds read low 0.97 | locus YDR335W, strain msn5, active compounds read low 1.01 | locus YDR388W, active compounds read low 1.01 | locus YDR392W, strain spt3, active compounds read low 0.994 | locus YDR502C, strain sam2, active compounds read low 1.01 | locus YEL003W, strain gim4, active compounds read low 0.989 | locus YEL037C, strain rad23, active compounds read low 0.993 | locus YEL061C, strain CIN8 (second series), active compounds read low 0.981 | locus YEL061C, strain CIN8, active compounds read low 1.01 | locus YER015W, strain faa2, active compounds read low 0.998 | locus YER016W, strain bim1, active compounds read low 1.01 | locus YER110C, active compounds read low 1.02 | locus YER111C, strain swi4, active compounds read low 0.996 | locus YER155C, strain BEM2 (second series), active compounds read low 1.01 | locus YER155C, strain BEM2, active compounds read low 1.01 | locus YER167W, strain BCK2, active compounds read low 1 | locus YFR010W, strain ubp6, active compounds read low 1.01 | locus YGL078C, strain dbp3, active compounds read low 1 | locus YGL086W, strain mad1, active compounds read low 1.01 | locus YGL167C, strain pmr1, active compounds read low 0.996 | locus YGL173C, strain kem1, active compounds read low 1.01 | locus YGL227W, strain vid30, active compounds read low 0.979 | locus YGL240W, strain doc1, active compounds read low 0.972 | locus YGL248W, strain PDE1, active compounds read low 1.03 | locus YGL253W, strain hxk2, active compounds read low 1 | locus YGR078C, strain PAC10, active compounds read low 1.03 | locus YGR135W, strain pre9, active compounds read low 1.01 | locus YGR252W, strain gcn5, active compounds read low 1.01 | locus YHR013C, strain ard1, active compounds read low 1.01 | locus YHR027C, strain rpn1, active compounds read low 0.98 | locus YHR030C, strain SLT2, active compounds read low 1 and 0.982 | locus YHR079C, strain IRE1 (second series), active compounds read low 1.02 | locus YHR079C, strain IRE1, active compounds read low 0.965 | locus YHR094C, strain hxt1, active compounds read low 1.02 | locus YHR129C, strain ARP1, active compounds read low 1.01 | locus YHR142W, strain chs7, active compounds read low 0.985 | locus YHR200W, strain rpn10, active compounds read low 1.01 | locus YIL066C, strain RNR3, active compounds read low 0.988 | locus YIL073C, strain SPO22, active compounds read low 1.04 | locus YIL125W, strain kgd1, active compounds read low 1.02 | locus YIR030C, strain dcg1, active compounds read low 1.01 | locus YJL092W, strain hpr5, active compounds read low 0.971 | locus YJL095W, strain BCK1 (second series), active compounds read low 1.01 | locus YJL095W, strain BCK1, active compounds read low 1.06 and 0.975 | locus YJL115W, strain asf1, active compounds read low 0.982 | locus YJL129C, strain trk1, active compounds read low 0.963 | locus YJL134W, strain LCB3, active compounds read low 1.01 | locus YJL154C, strain vps35, active compounds read low 0.993 | locus YJL164C, strain tpk1, active compounds read low 1 | locus YJL166W, strain qcr8, active compounds read low 1.01 | locus YJL168C, strain set2, active compounds read low 1.01 | locus YJL187C, strain SWE1 (second series), active compounds read low 1.05 | locus YJL187C, strain SWE1, active compounds read low 0.994 | locus YJR043C, strain POL32, active compounds read low 0.975
